Test results reported in PubChem BioAssay (NCATS).
Inconclusive results are not listed. Entries that show only a call come without a potency. Activity calls are given as the source filed them. Unless noted, calls come from the whole dose curve; as a rule, active = well fitted curve in the direction sought with a large enough effect; inconclusive = small, poorly fitted or top-dose-only effect, or another doubt; inactive = no such curve, though single readings can be large; an effect the other way counts as inactive or inconclusive.

Tests used:
[1] = biological target: Calcium and integrin-binding protein 1 (Homo sapiens) (UniProt Q99828); assay: Primary qHTS for Identification of Calcium Integrin Binding Protein 1 (CIB1) Competitor (AID 1508620);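 note: GST tagged CIB1 binding a fluorescein labelled alphaIIb integrin peptide tracer; top concentration of the series differs between compounds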
Outline: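 Fluorescence polarization competition: CIB1-GST (1 uM final) preincubated with compound 15 min at room temperature, then FITC-labeled alphaIIb peptide (100 nM final) added for another 15 min. Polarization read at Ex 480/Em 540.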

[2] = biological target: Cytochrome P450 2D6 (Homo sapiens) (UniProt P10635); assay: Cytochrome P450 family 2 subfamily D member 6 (CYP2D6) small molecule antagonists: luciferase biochemical (cell-free) qHTS assay (AID 1645840; active = well fitted curve in the direction sought with a large enough effect in the repeat runs; an effect the other way counts as inactive or inconclusive; note: nearly all actives have a fitted effect of over 55% in size; note: potency is the fitted concentration of half-maximal effect)
Outline: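 P450-Glo luminescent screen: recombinant CYP2D6 enzyme–proluciferin substrate mix preincubated with compound 10 min at room temperature, then NADPH regeneration added for 1 h at room temperature. Detection reagent added for 20 min; luciferin light read as relative luminescence units.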

Cytochrome P450 2D6 (Homo sapiens), sequence (P10635 whole entry, looked up): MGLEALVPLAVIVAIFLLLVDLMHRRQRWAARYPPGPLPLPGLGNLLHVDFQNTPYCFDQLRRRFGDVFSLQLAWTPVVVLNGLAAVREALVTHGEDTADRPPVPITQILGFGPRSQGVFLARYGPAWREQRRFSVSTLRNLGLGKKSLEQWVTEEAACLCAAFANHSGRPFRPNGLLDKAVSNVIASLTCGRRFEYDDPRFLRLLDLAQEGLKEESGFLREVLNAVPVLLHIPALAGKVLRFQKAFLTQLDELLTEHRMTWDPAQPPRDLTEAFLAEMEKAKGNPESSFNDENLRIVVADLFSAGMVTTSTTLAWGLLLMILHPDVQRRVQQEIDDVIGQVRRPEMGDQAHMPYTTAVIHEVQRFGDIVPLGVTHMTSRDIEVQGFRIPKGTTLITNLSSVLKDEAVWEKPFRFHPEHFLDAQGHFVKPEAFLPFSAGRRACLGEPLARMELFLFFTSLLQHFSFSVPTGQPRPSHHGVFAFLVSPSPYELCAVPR
Calcium and integrin-binding protein 1 (Homo sapiens), sequence (Q99828 whole entry, looked up): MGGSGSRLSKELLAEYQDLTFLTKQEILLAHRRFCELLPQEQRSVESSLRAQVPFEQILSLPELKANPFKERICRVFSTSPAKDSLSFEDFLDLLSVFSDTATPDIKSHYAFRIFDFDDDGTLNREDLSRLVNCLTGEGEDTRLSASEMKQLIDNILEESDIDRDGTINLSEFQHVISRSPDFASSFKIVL

Structure (SMILES)	Potency [1]	Potency [2]
CN(C)C(=O)NC1(c2ccccc2)CCN(CCC[C@]2(c3ccc(Cl)c(Cl)c3)CCCN(C(=O)c3ccccc3)C2)CC1	inactive	3.38 µM (active)
COc1ccc(N2CCN(C(=O)c3cc4c(s3)-c3ccccc3S(=O)(=O)C4)CC2)cc1	inactive	inactive
Cc1nc2ccc(-n3ncc(C(=O)c4cc5ccccc5[nH]4)c3N)cc2[nH]1	inactive	23.9 µM (active)
CCC[C@@]1(CCc2ccccc2)CC(O)=C([C@H](CC)c2cccc(NS(=O)(=O)c3ccc(C(F)(F)F)cn3)c2)C(=O)O1	inactive	6.01 µM (active)
O=C(NCCCn1ccnc1)c1cc(-c2ccco2)on1	inactive	8.49 µM (active)
COc1ccc(Oc2c(Cl)cnn(-c3cc(C)cc(C)c3)c2=O)cc1	inactive	inactive
Cc1nc(NC(=O)N2CCC[C@H]2C(N)=O)sc1-c1ccnc(C(C)(C)C(F)(F)F)c1	inactive	inactive
O=C(NCCCCN1CCN(c2cccc(Cl)c2Cl)CC1)c1cc2ccccc2s1	inactive	0.301 µM (active)
Cc1cn2cc(C(=O)N(C)CCO)cc(NC3CCOc4cccc(C)c43)c2n1 (stereo not given)	inactive	inactive
O=C(NC1CCN(CCCCC2(C(=O)NCC(F)(F)F)c3ccccc3-c3ccccc32)CC1)c1ccccc1-c1ccc(C(F)(F)F)cc1	inactive	1.07 µM (active)
Cc1nc(C#Cc2ccnc(Cl)c2)c(C)n1-c1ccc(F)cc1	inactive	19 µM (active)
CC(C)c1cc2c(N3CCN(C4=NCC(C)(C)S4)CC3)ncnc2s1	inactive	3.01 µM (active)
COC1CCN(c2cccc(-c3cc(NC(C)=O)nc(-n4nc(C)cc4C)n3)n2)CC1	inactive	6.01 µM (active)
CN(C)CCN(Cc1ccccc1)C(=O)c1cc(-c2ccc(F)cc2)n2nc(C(C)(C)C)cc2n1	inactive	16.9 µM (active)
CC#CC(=O)Nc1ccc2ncnc(Nc3cccc(Br)c3)c2c1	inactive	inactive
CC1(NC(=O)c2ccc(C#Cc3cccc(F)c3)cn2)COC1	inactive	inactive
CCn1c(=O)n([C@H]2CCCN(c3nccc(-c4cc5ccccc5o4)n3)C2)c2ccccc21	inactive	inactive
Cc1cc(C)c(-n2cc(C)c3c(Cl)nc(C)nc32)c(C)c1	inactive	inactive

Structure (SMILES)	Potency [1]	Potency [2]
O=C(Nc1cc(C(F)(F)F)ccc1N1CCCCC1)c1ccncc1	inactive	8.49 µM (active)
CCOC(=O)CCNc1cc(N2CCc3ccccc3CC2)nc(-c2cccnc2)n1	inactive	10.7 µM (active)
O=S1(=O)CCN(Cc2cc(NCC3CCOCC3)c3[nH]c(-c4ccccc4)cc3c2)CC1	inactive	12 µM (active)
O=C(Nc1ccc(CN2CCOCC2)cc1)c1ccc(-c2cccc(Cl)c2)o1	inactive	15.1 µM (active)
CC(C)S(=O)(=O)c1ccc2nccc(Nc3ccc4scnc4c3)c2c1	inactive	10.7 µM (active)
COc1ccc(S(=O)(=O)Nc2c(C)cc(C)cc2C)cc1	inactive	inactive
O=S(=O)(NCc1cccc2ccccc12)c1cc(Cl)c(Oc2cccc(N3CCNCC3)c2)s1	inactive	8.49 µM (active)
O=C(NCCCN1CCOCC1)c1cnn2c(-c3ccccc3)cc(-c3ccccc3)nc12	inactive	inactive
Cc1nc(Nc2ccc(F)cc2)nc(N2CCc3ccccc3C2C)c1C (stereo not given)	inactive	7.56 µM (active)
CN1CCN(Cc2ccc(NC(=O)Cc3ccc(Oc4cc(NC(=O)C5CC5)ncn4)cc3)cc2C(F)(F)F)CC1	inactive	15.1 µM (active)
COc1ccc2nc(-c3cc(OC)c(OC)c(OC)c3)cc(C(=O)NCC(=O)Nc3ccc(C(C)=O)cc3)c2c1	inactive	inactive
N#Cc1cc(-c2ccnc(Nc3ccc(N4CCOCC4)cc3)n2)ccc1OC1CCOCC1	inactive	inactive
COc1ccc(-c2cc3onc(-c4ccncc4)c3c(=O)n2C)cc1	inactive	9.52 µM (active)
Cc1ccc(S(=O)(=O)N2CCC[C@H]2c2ccc(F)cc2)cc1	inactive	inactive
Cc1ccc(S(=O)(=O)NCc2ccc(C(=O)NCCN(Cc3ccccc3)C(C)C)cc2)cc1	inactive	12 µM (active)
COc1cc(Br)c(S(=O)(=O)Nc2ccc(Cl)c(O[C@@H]3CCN(C)C3)c2)cc1OC	inactive	15.1 µM (active)
c1ccc(-c2ccc(CNc3nc(-c4ccccn4)nnc3-c3ccccc3)cc2)cc1	inactive	2.68 µM (active)
